Most compounds without a hit are left out; they make up all but 21% or so of the library.
Pf growth 48h = Primary qHTS for delayed death inhibitors of the malarial parasite plastid, 48 hour incubation | P. falciparum luciferase growth in erythrocytes, 48 h | Potency, µM (titrated, usually from 28.7 µM), hits mostly inhibitors | hit rate 5.9% among 310,000 | AID 504832, 2011
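Growth was read as firefly luciferase luminescence after a 48 h, 37 C, 5% CO2 exposure of compounds to reporter-bearing P. falciparum cultures (0.1% parasitemia, 2% hematocrit final) in Albumax-supplemented RPMI 1640.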
Pf growth 96h = Primary qHTS for delayed death inhibitors of the malarial parasite plastid, 96 hour incubation. P. falciparum luciferase reporter growth, 96 h. Potency, µM (series often up to 28.7 µM), usual class: inhibitors. hit rate 6.9% among 320,000. AID 504834, 2011
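P. falciparum expressing integrated firefly luciferase, in erythrocytes at 2% hematocrit, 0.05% parasitemia, incubated with compounds 96 h at 37 C, 5% CO2. Growth inhibition read as loss of luminescence; two-generation exposure targets delayed-death apicoplast inhibitors.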
Shiga toxin inh = A qHTS for Small Molecule Inhibitors of Shiga Toxin | inhibition, % at 38.7 µM | Vero cells, Shiga toxin protein synthesis inhibition reporter | hit rate 9.2% among 290,000 | AID 2315, 2010; in the data active means inhibition mostly above about 28%, no sharp cut-off; inactive means mostly below about 43%
Cycloheximide cs = Cycloheximide Counterscreen for Small Molecule Inhibitors of Shiga Toxin. hit rate 12% among 300,000. cell reporter, cycloheximide protein synthesis inhibition counterscreen. max response, %. AID 2314, 2010; in the data active means max response mostly above about 13%, no sharp cut-off; inactive means mostly below about 14%; further: read at 38.3 µM for the half of the compounds with a filed dose
HCMV inh = qHTS Assay for inhibitors of the human cytomegalovirus (HCMV); AID 1259415, 2018; hit rate 4.5% among 410,000; HFF cells, HCMV-luciferase reporter, 72 h; active compounds read low; activity change, negative = inhibition, % at 57.5 µM; in the data active means activity change below about -60%; inconclusive means no clear call, values can overlap the other calls; inactive means above about -39%
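Luciferase read-out from HCMV-luciferase-infected HFFs (MOI 1 PFU/cell) 72 h post infection at 37C; compounds added after 16 h cell attachment; activity normalized between buffer-only basal and Salinomycin (10uM) inhibitor controls.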
HCV inh = qHTS Assay for Inhibitors of Hepatitis C Virus (HCV); Huh7.5.1 HCVcc-Cre infection, luciferase reporter, 44 h; Potency, µM (titrated, usually from 41.8 µM), most hits filed as inhibitors; hit rate 3.4% among 340,000; AID 651820, 2012
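Cells seeded at 1,000/well and cultured 4 h, then compounds added followed by HCVcc-Cre virus (~0.5 moi). After 44 h further culture, luciferase substrate was added, plates held 15 min at room temperature, and luminescence read for 15 sec.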
Numbers stand for hits; - = inactive; ? = inconclusive; . = no result shown; [ ] = another dose, or the depositor's remark. Unless noted, the call rests on the fitted dose curve; in most records, active means well fitted inhibition curve with a large enough effect; inconclusive means small, poorly fitted or top-dose-only effect, or another doubt; inactive means no such curve, though single readings can be large or run the other way.

SMILES | Pf growth 48h | Pf growth 96h | Shiga toxin inh | Cycloheximide cs | HCMV inh | HCV inh
CCCCOCCCn1c(N)c(C(=O)OCCOC)c2nc3ccccc3nc21 | ? | 10µM | - | - | - | -
CCOCCC(=O)Nc1ccc2c(c1)c(=O)n(C)n2Cc1cccc(C(F)(F)F)c1 | . | . | . | . | -62 | .
COc1ccc(N2CC(c3nc(-c4cc(OC)c(OC)c(OC)c4)no3)CC2=O)cc1Cl (stereo not given) | . | . | . | . | - | .
COc1cc(N[C@@H](C)CCCN)c2ncccc2c1 | 0.81µM | 0.57µM | . | . | . | .
Cc1cc(Oc2ccc(Cl)cc2)nc(-c2ccccn2)n1 | ? | ? | - | - | ? | ?
CCCc1cc(=O)oc2c(CNc3ccc(OCC)cc3)c(O)ccc12 | ? | ? | - | - | - | ?
CN1CCN(c2oc(/C=C/c3ccc(F)cc3)nc2C#N)CC1 | . | . | . | . | - | .
COc1ccc(N2CC(NC(=O)/C=C\c3ccc(OC)c(OC)c3)CC2=O)cc1 (stereo not given) | . | . | . | . | - | .
COc1cc(/C=C2\SC(=S)N(CC(=O)Nc3ccc(O)cc3)C2=O)cc(OC)c1OC | - | ? | - | - | -75 | -
COc1ccc(N2CC(NC(=O)COc3cccc(C)c3)CC2=O)cc1OC (stereo not given) | . | . | . | . | - | .
COC(=O)C1=C(c2ccc(F)cc2F)C[C@@H]2CC[C@H]1N2C(=O)N1CCC(O)CC1 | - | ? | . | . | -62 | -
NC(=S)NC(=O)/C=C/c1ccccc1 | - | 2.1µM | 66 | 30 | -67 | ?
CCN(c1ccccc1)c1nnc(NC(=O)Nc2ccc(C)cc2)s1 | . | . | . | . | - | .
CC1CCCN(C(=O)CN(C)S(=O)(=O)c2cccc3nsnc23)C1 (stereo not given) | - | - | - | - | ? | -
CCOC(=O)C1CCCN(Cc2ccc(OCc3ccccc3)cc2)C1 (stereo not given) | - | ? | 99 | 44 | - | -
Cc1cc(C)nc(SCc2ccc(C(=O)NNC(=O)Nc3cccc(Cl)c3)cc2)n1 | - | - | - | - | - | 25µM
COc1cccc(CNC(=O)c2ccc(CSc3nc4ccncc4n3Cc3cccc(C)c3)cc2)c1 | . | . | . | . | - | .
CC(C)Nc1nc(-c2ccncc2)nc(-c2ccc(Cl)cc2)c1C#N | ? | ? | - | - | - | -
CCOC(=O)C1(CCCc2ccccc2)CCN(CCCn2cccn2)CC1 | ? | 10µM | - | - | - | ?
COc1ccccc1-c1noc(-c2ccccc2C(=O)NCc2ccco2)n1 | - | - | - | 14 | - | -
CCc1ccc(-c2nc3c(c(SCc4ccccc4F)n2)Cc2c(CO)cnc(C)c2O3)cc1 | . | . | . | . | - | .
COc1cc2c(cc1OC)C(COc1ccccc1OC)N(C(=O)CC(C)C)CC2 (stereo not given) | . | . | . | . | - | .
CC1=C(C(=O)Nc2ccccc2)C(c2ccco2)C(C#N)=C(SCC(=O)Nc2cccc(C)c2C)N1 (stereo not given) | 2.6µM | ? | - | - | - | ?
O=C(c1ccccc1)N1CCCC(c2ccc(Cl)cc2)=N1 | 15µM | 9.3µM | - | - | - | ?
COC(=O)C1=C(c2ccc(F)cc2OCc2ccccc2)C[C@@H]2CC[C@H]1N2C(=O)N1CCCC1 | 9.3µM | ? | . | . | - | 11µM
SMILES | Pf growth 48h | Pf growth 96h | Shiga toxin inh | Cycloheximide cs | HCMV inh | HCV inh
CCC(=O)O/N=C(\N)c1ccc(Oc2cc(C)c(Cl)c(C)c2)c([N+](=O)[O-])c1 | - | - | - | - | - | -
O=C(CN1C(=O)C2CCCCC2C1=O)OCC(=O)c1ccc(F)cc1 (stereo not given) | - | - | . | . | - | -
Cc1cccc(Oc2nc(-c3ccccn3)nc3ccccc23)c1 | 1.9µM | 2.6µM | 63 | 34 | -72 | ?
Cc1nc(NC(=O)c2cccs2)ccc1Br | - | - | 106 | 54 | - | ?
O=C(OCc1cccc([N+](=O)[O-])c1)c1cc(=O)[nH]c2ccccc12 | - | - | - | - | . | .
C[C@H](CO)N1C[C@H](C)[C@H](CN(C)C(=O)c2ccccc2)OCc2cnnn2CCCC1=O | . | . | . | . | - | .
CCN(CC)S(=O)(=O)c1ccc(C(=O)OCC(=O)NCCN2C(=O)CSC2=O)cc1 | - | - | - | - | - | -
O=C(Nc1ccc(NC(=O)c2cccs2)cn1)c1ccccc1 | - | - | 87 | 60 | - | -
COC(=O)c1ccc(Cn2nnc3sc4c(c3c2=O)CCC(C)C4)cc1 (stereo not given) | . | . | . | . | - | .
O=C(Nc1cccc(-c2csc(Nc3ccc(Cl)cc3)n2)c1)c1cc([N+](=O)[O-])cc(C(F)(F)F)c1 | 1.7µM | 2.1µM | - | - | ? | ?
CCOc1ccccc1NC(=O)COC(=O)CN1C(=O)NC(C)(C)C1=O | . | . | . | . | - | -
COCc1cc(C2SCC(=O)Nc3c2c(=O)[nH]n3C(C)C)ccc1OC (stereo not given) | - | - | - | - | - | 5.6µM
O=C(NCc1ccc(F)cc1)c1cc(C2CCCCN2S(=O)(=O)c2ccccc2)on1 (stereo not given) | . | . | . | . | - | .
CCC(=O)N1CCN(c2ccc(NC(=O)c3ccc4c(c3)OCCO4)cc2)CC1 | - | - | - | 19 | - | -
COc1ccc(CCNC(=O)c2cn(C)c3ccc(S(=O)(=O)N4CCOCC4)cc3c2=O)cc1OC | 13.1µM | - | - | - | - | -
CC(C)c1ccccc1OCC(=O)Nc1cc(S(=O)(=O)N2CCOCC2)ccc1N1CCCC1 | 5.2µM | ? | . | . | ? | ?
Cc1ccnc(Nc2nc(-c3ccc(Cl)cc3)cs2)c1 | - | - | 42 | 38 | - | ?
COc1cc(OC)c(NC(=O)N2CCSc3ccccc32)cc1Cl | . | . | . | . | - | .
Cn1nccc1-c1cc(Cl)cc(Cl)c1O | - | - | - | - | - | -
O=S(=O)(N/N=C/c1ccc2c(c1)OCO2)c1ccc(Br)cc1 | ? | - | - | - | - | -
O=C(Nc1cccc2ccccc12)c1nn(C23CC4CC(CC(C4)C2)C3)cc1[N+](=O)[O-] | ? | 0.928µM | - | - | -70.9 | ?
Cc1ccc(-c2cc(C(=O)N(C)CC(=O)Nc3ccccc3Br)c3ccccc3n2)o1 | ? | ? | . | . | - | ?
Cc1ccnc(N2C(=O)c3ccccc3C2=O)c1 | -[0.00184 µM] | 12µM | - | - | - | -
Cc1ccccc1OCC(=O)Nc1ccc2nc(SCC(=O)N3CCc4ccccc43)sc2c1 | . | . | . | . | - | .
N#Cc1ccc(NC(=O)c2cccs2)nc1 | - | - | 74 | 24 | - | -
